Out of some 16,000 compounds screened, about 5,100 (32%) were called active. Another 25% or so got no clear call; they are omitted. The call rests on the fitted dose curve; in most records, active means well fitted curve in the direction sought with a large enough effect; inconclusive means small, poorly fitted or top-dose-only effect, or effect the other way; inactive means no such curve, though single readings can be large or run the other way. This is one part of the list.
target: Cytochrome P450 3A4 (Homo sapiens) (UniProt P08684); assay: Cytochrome panel assay with activity outcomes; conditions: recombinant CYP, pro-luciferin dealkylation, luminescence, p450-cyp3a4; series mostly up to 57.1 µM; activity, negative = inhibition: at the top concentration
Sequence (P08684 whole entry, looked up): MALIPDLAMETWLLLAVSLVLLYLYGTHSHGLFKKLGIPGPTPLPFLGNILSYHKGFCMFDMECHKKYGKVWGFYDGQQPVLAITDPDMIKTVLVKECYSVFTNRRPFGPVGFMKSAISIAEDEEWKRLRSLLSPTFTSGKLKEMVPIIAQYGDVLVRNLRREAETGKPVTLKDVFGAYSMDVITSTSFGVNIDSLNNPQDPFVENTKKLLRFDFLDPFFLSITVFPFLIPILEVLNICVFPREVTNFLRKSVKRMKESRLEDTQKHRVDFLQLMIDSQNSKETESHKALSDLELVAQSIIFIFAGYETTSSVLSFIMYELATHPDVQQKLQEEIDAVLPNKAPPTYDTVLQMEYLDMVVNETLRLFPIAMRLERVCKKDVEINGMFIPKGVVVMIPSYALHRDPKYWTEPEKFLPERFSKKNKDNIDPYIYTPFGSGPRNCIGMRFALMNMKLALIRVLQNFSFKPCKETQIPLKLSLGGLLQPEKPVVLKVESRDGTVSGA
On the % scale 0 is the no-effect control and ±100 the full control effect.

activity, negative = inhibition, inactive:
CCOc1ccc2nc3cc(N=Nc4ccc(N)nc4N)ccc3c(N)c2c1 -19% [at 11.4 µM], O=C(O)C(Cc1ccccc1)Cc1ccccc1 5.23% [at 11.4 µM], O[C@]1(c2ccccc2)c2ccccc2NC2=NCCN21 3.31% [at 11.4 µM], CCCCN1C2=NCCCN2c2ccccc21 7.3% [at 11.4 µM], CN(C)CCCN1c2ccccc2Sc2ccc3ccccc3c21 -13.6% [at 11.4 µM], O=C(NCc1ccco1)c1ccccc1NS(=O)(=O)c1ccc(Br)s1 -21% [at 2.29 µM], CN(C)CCNC(=O)c1cc(Br)ccc1Cl -12.1%, CC(C)C(=O)Nc1ccc(Sc2ccc(F)cc2)cc1 -3.21%, COC(=O)c1ccc(NC(=O)c2cc3sccc3n2C)cc1 -90.9%, CS(=O)(=O)N1CCC2(CC1)CN(Cc1nccs1)C2 7.56%, CCN(CC)CCOc1ccc2nc(N(C)C)sc2c1 3.43%, Brc1ccc(-c2csc(N3CCC(c4ccccc4)C3)n2)cc1 (stereo unspecified) -2.89%, O=C(NNC(=S)NC(=O)c1cccnc1)c1ccccc1 1.97% [at 2.29 µM], CN(C(=O)c1ccncc1)c1ccccc1 -11.8% [at 11.4 µM], COc1cc(/C=C/C(=O)Nc2cc(C(F)(F)F)ccc2Cl)cc(OC)c1OC -14.2% [at 11.4 µM], CC1=NN(c2ccccc2)C(=O)/C1=C\N1CC(C)OC(C)C1 (stereo unspecified) -26.3%, CCn1c(C)nc2cc(C(=O)NNS(=O)(=O)c3ccccc3F)ccc21 1.94%, O=C(NCC(c1cccs1)N1CCOCC1)c1ccco1 (stereo unspecified) -11.4%, COCCn1c(=O)c(-c2cccc(C#N)c2)nc2cnc(N3CCN(C)CC3)nc21 10.2%, NC(=O)CNC(=O)[C@@H]1CC2(CC(c3cccc([N+](=O)[O-])c3)=NO2)CN1C(=O)c1ccccc1 (stereo partly specified) 8.44% [at 2.29 µM], C[N+](C)(C)CC[N+]1(C)Cc2c(Cl)c(Cl)c(Cl)c(Cl)c2C1 -12.8%, C/C(=N/NS(=O)(=O)c1ccc(C)cc1)P(=O)(O)O -8.75% [at 11.4 µM], Cn1cc(C(=O)N/N=C/C(Br)=C\c2ccccc2)ccc1=O -21.8%, CN(C)c1ccc(-c2noc(C3CCN(S(=O)(=O)c4cccc(C(=O)O)c4)CC3)n2)cc1 -21.2%, CC(=O)c1ccc(NC(=O)C2(c3ccccc3)CCOCC2)cc1 -28.3%, Cc1cc(NC(=O)CCCC(=O)OCC(F)(F)C(F)F)cc(C)c1C(=O)O -0.842%, Cc1nnc(NC(=O)c2cccc(NC(=O)C(C)C)c2)s1 1.57%, CCN1CCc2c(sc(N)c2C(N)=O)C1 -1%, CC(=O)NS(=O)(=O)c1ccc(NC(=O)NC2CCCCC2)cc1 -6.87%

AC50, active:
COc1ccc(-c2cc(-c3cc(F)ccc3O)[nH]n2)cc1OC 20 µM, COC(=O)C1=C(C)OC(N)=C(C#N)C1c1cc(OC)ccc1OC (stereo unspecified) 8.91 µM, Cc1noc(C)c1C(=O)N1CCC[C@@]2(CCN(Cc3nccs3)C2)C1 15.8 µM, COC(=O)C1=C(C)OC(N)=C(C#N)C1C1CCCCC1 (stereo unspecified) 7.08 µM, COC(=O)[C@H](C)[C@@H]1C[C@@]1(C)[C@@H](NC(=O)OCc1ccccc1)c1ccccc1 10 µM, Cc1ccc(-c2nn3c(C)nnc3c3ccccc23)cc1S(=O)(=O)NCCN1CCOCC1 8.91 µM, O=C(CCS(=O)(=O)c1cccs1)N1CCN(c2ccc(F)cc2)CC1 12.6 µM, CC(=O)OC[C@@H]1O[C@H](C/C=N\O[C@@H](C)c2cc(-c3c(C)cc(C)cc3C)no2)C=C[C@@H]1OC(C)=O 3.16 µM, O=C(COc1ccc2ccccc2c1)Nc1ccc(Cc2ccncc2)cc1 0.708 µM, CCc1c2c(nc3ccc(OC)cc13)COC2 15.8 µM, COc1cc(C2C(C#N)=C(N)N(c3sc4c(c3C#N)CCCC4)C3=C2C(=O)CC(C)(C)C3)cc(OC)c1OC (stereo unspecified) 0.501 µM, CCCCNC(=O)C1C2C=CC3(CN(Cc4ccccc4Cl)C(=O)C13)O2 (stereo unspecified) 3.98 µM, Cc1cccc(-c2nsc(SCC(=O)Nc3nccs3)n2)c1 3.55 µM, COc1ccc(CCN(C)Cc2ccc(OCc3ccccc3)c(OC)c2)cc1OC 0.631 µM, Cc1c2cnccc2c(C)c2c1c1ccccc1n2CCOC(=O)c1ccccc1 0.631 µM, COc1cccc(Cn2c(=O)c(CCc3ccccc3)nc3cnc(N4CCN(C)CC4)nc32)c1 15.8 µM, CN(Cc1ccco1)c1ncncc1-c1ccccc1Cl 0.501 µM

Reference: PubChem BioAssay AID1851 (National Center for Advancing Translational Sciences (NCATS), 2009)
